# Several values for one entry are separate records, joined by “and”; a condition that tells them apart may be missing. Equal entries are not always repeated. The panel holds about 83,000 compounds, 20% with a hit somewhere; the sample as a whole holds those more often.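 Treatment: one concentration, 48 hours, 96-well format. Scoring: percent growth, with anything below 10 considered active.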 A number with no mark means an inactive call. Activity calls are given as the source filed them.
# Tests used:
# Assay in all cases: NCI-60 one-dose screen, 48 h (100 = growth as untreated, 0 = no growth, -100 = all killed)
# Details in all cases: 10 µM unless noted
# NCI-H23 lung = tested on: NCI-H23 lung
# NCI-H226 lung = tested on: NCI-H226 lung
# HOP-62 NSCLC = tested on: HOP-62 NSCLC
# NCI-H460 lung = tested on: NCI-H460 lung
# HOP-92 NSCLC = tested on: HOP-92 NSCLC
# NCI-H522 lung = tested on: NCI-H522 lung
# A549/ATCC NSCLC = tested on: A549/ATCC NSCLC
# 786-0 renal = tested on: 786-0 renal
# COLO 205 colon = tested on: COLO 205 colon
# DU-145 prostate = tested on: DU-145 prostate
# K-562 leukemia = tested on: K-562 leukemia
# MALME-3M melanoma = tested on: MALME-3M melanoma
# MDA-MB-231 breast = tested on: MDA-MB-231 breast
# RXF 393 renal = tested on: RXF 393 renal
# SF-268 CNS = tested on: SF-268 CNS
# SF-295 CNS = tested on: SF-295 CNS
# SF-539 CNS = tested on: SF-539 CNS
# UACC-257 melanoma = tested on: UACC-257 melanoma
# M14 melanoma = tested on: M14 melanoma
# NCI-H322M lung = tested on: NCI-H322M lung
Structure (SMILES),growth (NCI-H23 lung),growth (NCI-H226 lung),growth (HOP-62 NSCLC),growth (NCI-H460 lung),growth (HOP-92 NSCLC),growth (NCI-H522 lung),growth (A549/ATCC NSCLC),growth (786-0 renal),growth (COLO 205 colon),growth (DU-145 prostate),growth (K-562 leukemia),growth (MALME-3M melanoma),growth (MDA-MB-231 breast),growth (RXF 393 renal),growth (SF-268 CNS),growth (SF-295 CNS),growth (SF-539 CNS),growth (UACC-257 melanoma),growth (M14 melanoma),growth (NCI-H322M lung)
O=[P+](O)c1cccnc1,103%,105%,90.3%,107%,109%,75.7%,101%,98.2%,102%,114%,99.1%,106%,107%,114%,98.2%,103%,105%,104%,106%,–
COc1ccc(N(CC(=O)NCCC[Te]c2ccccc2)C(=O)c2ccccc2)cc1,–,52.7%,15.8%,-1.52% (active),-9.19% (active),-9.72% (active),2.78% (active),75.3%,89.2%,66.6%,56.1%,129%,14.2%,133%,39.2%,-7.61% (active),31.4%,95.4%,–,4.82% (active)
CC1=CC(=Nc2ccc(N(CCCl)CCCl)cc2)C=C(C)C1=O,23%,–,36.5%,7.26% (active),-30.7% (active),-87.2% (active),38.4%,21%,39.5%,-39.4% (active),17.4%,8.43% (active),40.8%,-80.3% (active),-9.09% (active),14.9%,4.45% (active),19.3%,29.5%,79.2%
COc1ccc(C(C#N)C(C)=O)cc1 (stereo unspecified),–,99.9%,98.8%,102%,111%,82.5%,101%,107%,106%,92.6%,104%,108%,116%,111%,88.9%,107%,103%,93%,101%,135%
CC[C@@H](C)C(=O)O[C@H]1[C@H](O)[C@H]2[C@@H](CN3C[C@@H](C)CC[C@H]3[C@@]2(C)O)[C@@H]2C[C@]34O[C@]5(O)[C@@H](OC(=O)[C@@](C)(O)CC)CC[C@@]3(C)[C@@H]5[C@@H](OC(C)=O)[C@@H](OC(C)=O)[C@H]4[C@@]21O,99.1%,–,82.8%,111%,90%,–,70.5%,101%,92.1%,107%,83.9%,103%,94.2%,94.5%,102%,97.2%,100%,–,95.6%,106%
CCOC(=O)c1ccccc1C(=O)OCC,109%,–,92.6%,112%,89.4%,–,99.2%,96.4%,120%,118%,–,102%,93.3%,121%,110%,83.5%,107%,91.3%,–,97.8%
Cc1cc[n+](CCc2ccccc2)cc1,90.5% and 111%,–,87.9% and 114%,110% and 103%,–,94.8% and 85.5%,–,89.7% and 100%,127% and 119%,95.3% and 115%,85.7% and 89.1%,75.4% and 88.6%,115% and 117%,–,98.6% and 108%,111% and 97.7%,97.5% and 107%,103% and 95%,–,–
O=[N+]([O-])c1c(Cl)cc(Cl)c([N+](=O)[O-])c1Cl,98.3%,117%,–,95.8%,99.6%,36.6%,108%,126%,96%,81.3%,103%,175%,110%,131%,96%,–,110%,62.9%,97.2%,–
CCCCCCCCCCCCCCCCCCn1cc[n+](C)c1,–,-54% (active) and -61.7% (active),-58.6% (active) and -74.1% (active),-62.9% (active) and -51.3% (active),-51.3% (active) and -66.2% (active),-74.9% (active) and -74.3% (active),-15.2% (active) and -47.2% (active),-74.9% (active) and -81.7% (active),1.82% (active) and -47.3% (active),-54% (active) and -62.3% (active),28.3% and 17.9%,-33.7% (active) and -30.7% (active),-66.2% (active) and -80.2% (active),-28.3% (active) and -62.1% (active),-45.4% (active) and -45.3% (active),-10.4% (active) and -21.5% (active),-85.2% (active) and -82.9% (active),-38% (active) and -47.9% (active),-62.4% (active) and -49.9% (active),5.3% (active) and 6.16% (active)
CC(C)c1cccc(C(C)C)c1O,97% and 103%,–,111% and 110%,117% and 101%,100%,98%,93.1% and 75.5%,108%,116% and 111%,109% and 116%,92.8% and 104%,95.7% and 91.8%,114% and 107%,109%,110% and 97.7%,101% and 103%,115% and 97.4%,100%,109% and 111%,99.6% and 93%
COc1ccc(O)c2c(=O)c3c(OC)cc4c(c3oc12)[C@@H]1C=CO[C@@H]1O4,6.73% (active),–,36.6%,8.73% (active),70.5%,41.9%,50%,74.6%,36.1%,21.9%,101%,62.8%,67%,61.6%,54.9%,81.6%,37.9%,89.6%,67.4%,42.4%
CC(C)CCC1C(=O)NC(=O)NC1=O,99.4%,–,87.4%,97.7%,109%,–,78.5%,104%,100%,109%,109%,88.9%,97.3%,117%,96.2%,98.4%,–,95.5%,–,94.4%
O=C1NC(=O)C(=Cc2ccccc2)C(=O)N1,98.5% and 102%,–,94.9% and 92.6%,127% and 105%,85.9% and 109%,96.1% and 94.5%,101% and 91.4%,102% and 107%,135% and 109%,103% and 111%,86.2% and 112%,96.1% and 109%,96.4% and 110%,98.5% and 116%,92.9% and 104%,107% and 102%,133% and 101%,98.6%,103% and 106%,106% and 105%

# — PubChem BioAssay (NCI)
